Laboratory results taken from the supplement of paper PMC12067093, “Discovery and optimisation of a covalent ligand for TRIM25 and its application to targeted protein ubiquitination” (Chemical Science, 2025).
Targets with the largest changes are over-represented here; the source holds about 21,000 in all.

Compound: Cc1cc(ccc1-c1ccccc1)C(=O)N1CCCN(CC1)C(=O)CCl [compound 10]
Test: probe-labelled cysteine peptide fold change vs DMSO (competition) (log2 fold change); higher = less target engagement (more negative = stronger competition)
Settings: THP-1, incubation time: 4 h
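Also: competitive profiling in live THP-1 cells: cysteine peptides tagged with an iodoacetamide desthiobiotin (IA-DTB) probe, intensity after compound treatment relative to DMSO-treated cells.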

Chain of UniProt P31939 (P31939 whole entry, looked up): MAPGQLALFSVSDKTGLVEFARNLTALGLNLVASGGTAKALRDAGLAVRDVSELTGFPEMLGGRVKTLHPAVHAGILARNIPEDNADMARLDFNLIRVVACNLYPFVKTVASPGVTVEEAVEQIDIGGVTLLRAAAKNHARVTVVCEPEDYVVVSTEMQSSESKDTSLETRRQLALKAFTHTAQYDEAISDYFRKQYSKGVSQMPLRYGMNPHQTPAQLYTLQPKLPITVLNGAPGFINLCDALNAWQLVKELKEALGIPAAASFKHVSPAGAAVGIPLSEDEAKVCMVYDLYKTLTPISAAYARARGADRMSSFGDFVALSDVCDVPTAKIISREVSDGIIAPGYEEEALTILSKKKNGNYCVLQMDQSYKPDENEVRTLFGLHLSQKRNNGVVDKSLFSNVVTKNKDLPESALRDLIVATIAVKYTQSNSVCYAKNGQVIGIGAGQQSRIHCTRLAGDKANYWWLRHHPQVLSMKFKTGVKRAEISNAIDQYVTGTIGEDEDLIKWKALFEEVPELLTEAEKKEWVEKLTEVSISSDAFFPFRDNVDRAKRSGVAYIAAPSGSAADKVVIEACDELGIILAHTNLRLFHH
Chain of UniProt P35573 (P35573 whole entry, looked up): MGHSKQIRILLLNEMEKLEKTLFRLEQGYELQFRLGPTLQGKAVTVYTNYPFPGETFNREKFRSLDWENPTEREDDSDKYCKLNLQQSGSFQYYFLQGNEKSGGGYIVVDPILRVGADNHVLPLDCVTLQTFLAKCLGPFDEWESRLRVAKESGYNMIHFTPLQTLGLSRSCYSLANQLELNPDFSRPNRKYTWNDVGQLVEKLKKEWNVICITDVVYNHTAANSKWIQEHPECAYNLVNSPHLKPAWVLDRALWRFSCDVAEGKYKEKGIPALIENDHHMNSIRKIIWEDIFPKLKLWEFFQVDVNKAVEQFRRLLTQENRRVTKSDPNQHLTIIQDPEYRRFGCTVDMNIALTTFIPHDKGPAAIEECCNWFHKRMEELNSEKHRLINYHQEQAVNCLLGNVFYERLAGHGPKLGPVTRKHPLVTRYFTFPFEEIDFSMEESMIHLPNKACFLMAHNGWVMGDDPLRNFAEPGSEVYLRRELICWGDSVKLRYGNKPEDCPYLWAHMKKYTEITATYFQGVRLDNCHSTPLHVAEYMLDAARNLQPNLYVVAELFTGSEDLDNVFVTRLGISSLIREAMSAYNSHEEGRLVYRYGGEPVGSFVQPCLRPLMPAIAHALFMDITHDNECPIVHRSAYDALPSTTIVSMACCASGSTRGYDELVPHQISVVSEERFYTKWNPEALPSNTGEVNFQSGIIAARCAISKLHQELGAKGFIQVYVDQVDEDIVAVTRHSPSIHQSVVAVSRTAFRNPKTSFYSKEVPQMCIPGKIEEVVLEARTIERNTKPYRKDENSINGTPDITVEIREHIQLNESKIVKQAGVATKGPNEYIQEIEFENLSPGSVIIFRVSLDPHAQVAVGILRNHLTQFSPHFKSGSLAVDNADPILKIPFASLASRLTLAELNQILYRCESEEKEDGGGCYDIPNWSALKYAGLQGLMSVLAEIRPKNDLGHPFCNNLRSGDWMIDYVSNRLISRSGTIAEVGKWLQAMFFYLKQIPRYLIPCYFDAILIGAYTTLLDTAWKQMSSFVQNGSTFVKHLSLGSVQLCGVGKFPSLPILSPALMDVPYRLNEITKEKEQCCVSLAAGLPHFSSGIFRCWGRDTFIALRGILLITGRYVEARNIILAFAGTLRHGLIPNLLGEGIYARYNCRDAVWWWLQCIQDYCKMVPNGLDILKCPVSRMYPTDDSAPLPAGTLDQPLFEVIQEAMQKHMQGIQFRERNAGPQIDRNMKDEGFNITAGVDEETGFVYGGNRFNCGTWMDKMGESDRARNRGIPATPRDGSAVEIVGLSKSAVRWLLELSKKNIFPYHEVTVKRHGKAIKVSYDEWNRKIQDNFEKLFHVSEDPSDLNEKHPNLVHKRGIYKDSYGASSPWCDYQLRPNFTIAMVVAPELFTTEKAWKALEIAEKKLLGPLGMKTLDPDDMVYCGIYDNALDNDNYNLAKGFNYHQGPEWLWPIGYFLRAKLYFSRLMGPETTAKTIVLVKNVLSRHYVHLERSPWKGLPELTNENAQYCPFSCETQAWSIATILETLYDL
Chain of UniProt P23634 (P23634 whole entry, looked up): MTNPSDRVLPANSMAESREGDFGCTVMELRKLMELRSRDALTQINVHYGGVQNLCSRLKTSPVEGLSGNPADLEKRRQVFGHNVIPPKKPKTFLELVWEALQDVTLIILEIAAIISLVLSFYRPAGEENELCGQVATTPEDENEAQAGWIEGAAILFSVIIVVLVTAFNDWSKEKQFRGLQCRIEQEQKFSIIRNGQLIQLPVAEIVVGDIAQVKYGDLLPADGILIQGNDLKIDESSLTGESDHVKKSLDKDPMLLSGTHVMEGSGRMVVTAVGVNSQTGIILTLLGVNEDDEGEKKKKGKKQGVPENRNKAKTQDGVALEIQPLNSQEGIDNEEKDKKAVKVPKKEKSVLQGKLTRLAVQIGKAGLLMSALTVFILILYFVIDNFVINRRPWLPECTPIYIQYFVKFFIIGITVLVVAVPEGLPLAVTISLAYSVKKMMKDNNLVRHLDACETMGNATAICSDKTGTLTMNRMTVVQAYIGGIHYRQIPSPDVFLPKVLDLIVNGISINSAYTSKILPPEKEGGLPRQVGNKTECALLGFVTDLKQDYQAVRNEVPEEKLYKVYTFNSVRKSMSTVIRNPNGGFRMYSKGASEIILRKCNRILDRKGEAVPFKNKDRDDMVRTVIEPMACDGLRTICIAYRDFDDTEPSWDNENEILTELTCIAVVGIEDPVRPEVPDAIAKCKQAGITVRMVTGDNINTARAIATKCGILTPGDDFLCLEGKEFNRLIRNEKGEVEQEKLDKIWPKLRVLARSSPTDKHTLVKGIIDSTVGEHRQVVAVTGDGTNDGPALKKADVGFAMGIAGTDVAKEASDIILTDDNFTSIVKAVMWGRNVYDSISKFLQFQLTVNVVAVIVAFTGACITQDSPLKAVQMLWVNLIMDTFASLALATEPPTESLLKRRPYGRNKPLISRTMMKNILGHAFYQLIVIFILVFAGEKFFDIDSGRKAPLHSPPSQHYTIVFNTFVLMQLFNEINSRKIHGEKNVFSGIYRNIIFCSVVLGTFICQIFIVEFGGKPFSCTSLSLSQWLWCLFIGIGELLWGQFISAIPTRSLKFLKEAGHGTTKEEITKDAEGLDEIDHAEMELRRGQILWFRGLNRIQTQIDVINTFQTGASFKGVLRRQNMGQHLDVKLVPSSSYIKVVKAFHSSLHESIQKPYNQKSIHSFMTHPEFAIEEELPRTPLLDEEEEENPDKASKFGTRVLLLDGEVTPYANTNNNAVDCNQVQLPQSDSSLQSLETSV
Chain of UniProt Q9P2R3 (Q9P2R3 whole entry, looked up): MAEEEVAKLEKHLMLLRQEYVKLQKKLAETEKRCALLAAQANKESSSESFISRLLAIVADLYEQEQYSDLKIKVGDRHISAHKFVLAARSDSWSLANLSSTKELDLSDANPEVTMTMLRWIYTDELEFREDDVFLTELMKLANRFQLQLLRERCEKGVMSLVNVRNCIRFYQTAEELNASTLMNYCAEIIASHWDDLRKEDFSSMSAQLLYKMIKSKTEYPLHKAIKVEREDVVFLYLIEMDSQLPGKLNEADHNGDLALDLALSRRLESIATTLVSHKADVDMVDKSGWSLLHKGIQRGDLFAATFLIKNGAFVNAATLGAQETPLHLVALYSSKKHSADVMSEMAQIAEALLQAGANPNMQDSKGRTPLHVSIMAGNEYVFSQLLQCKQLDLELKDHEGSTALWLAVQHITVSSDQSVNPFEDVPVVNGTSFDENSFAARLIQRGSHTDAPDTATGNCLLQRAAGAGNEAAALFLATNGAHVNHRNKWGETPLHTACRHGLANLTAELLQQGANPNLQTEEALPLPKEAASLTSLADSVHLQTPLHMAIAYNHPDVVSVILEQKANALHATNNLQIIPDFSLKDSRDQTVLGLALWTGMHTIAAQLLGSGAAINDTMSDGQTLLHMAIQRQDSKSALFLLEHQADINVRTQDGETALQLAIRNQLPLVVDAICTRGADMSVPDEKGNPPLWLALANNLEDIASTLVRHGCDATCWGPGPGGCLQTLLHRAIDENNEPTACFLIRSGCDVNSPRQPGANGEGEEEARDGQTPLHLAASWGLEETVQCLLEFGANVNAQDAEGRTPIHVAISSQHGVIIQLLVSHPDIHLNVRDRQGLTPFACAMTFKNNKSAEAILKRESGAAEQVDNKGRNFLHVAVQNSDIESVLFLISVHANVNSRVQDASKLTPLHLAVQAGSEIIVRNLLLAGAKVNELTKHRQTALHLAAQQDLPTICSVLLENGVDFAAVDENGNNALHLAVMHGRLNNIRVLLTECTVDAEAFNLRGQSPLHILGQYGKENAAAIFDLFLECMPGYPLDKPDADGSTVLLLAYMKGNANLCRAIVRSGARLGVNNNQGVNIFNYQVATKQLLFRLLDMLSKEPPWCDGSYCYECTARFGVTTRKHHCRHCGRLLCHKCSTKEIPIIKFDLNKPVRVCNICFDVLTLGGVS
Chain of UniProt P14550 (P14550 whole entry, looked up): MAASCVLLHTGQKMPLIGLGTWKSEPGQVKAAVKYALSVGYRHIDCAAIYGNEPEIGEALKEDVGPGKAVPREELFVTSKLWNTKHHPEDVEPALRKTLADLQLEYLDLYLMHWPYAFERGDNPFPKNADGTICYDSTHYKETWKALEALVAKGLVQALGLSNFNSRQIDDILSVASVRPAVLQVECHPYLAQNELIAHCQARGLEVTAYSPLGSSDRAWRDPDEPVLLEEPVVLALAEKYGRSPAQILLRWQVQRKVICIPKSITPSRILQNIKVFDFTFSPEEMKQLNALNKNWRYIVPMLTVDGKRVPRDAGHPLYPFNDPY

Row | Target | probe-labelled cysteine peptide fold change (10 µM) | probe-labelled cysteine peptide fold change (50 µM)
1 | ATP2B4_P23634_632_TVIEPMACDGLR (UniProt P23634) | -0.0204 | -0.262
2 | ATRX_P46100_235_WCAEGGNLICCDFCHNAFCK (UniProt P46100) | 0.0337 | -0.0739
3 | ANLN_Q9NQW6_978_CQVNSSVEER (UniProt Q9NQW6) | 0.153 | 0.239
4 | ATIC_P31939_575_VVIEACDELGIILAHTNLR (UniProt P31939) | 0.103 | 0.126
5 | AKR1A1_P14550_46_HIDCAAIYGNEPEIGEALKEDVGPGK (UniProt P14550) | -0.393 | -1.14
6 | ALDH1L1_O75891_537_YFAGWCDK (UniProt O75891) | -0.0268 | -0.223
7 | AGL_P35573_126_VGADNHVLPLDCVTLQTFLAK (UniProt P35573) | 0.128 | 0.0379
8 | ATP13A1_Q9HD20_410_ATTGLKPVDSGCVAYVLR (UniProt Q9HD20) | 0.133 | 0.0894
9 | ANKFY1_Q9P2R3_389_TPLHVSIMAGNEYVFSQLLQCK (UniProt Q9P2R3) | 0.123 | 0.15
